# LDHA inh: inhibitors of human lactate dehydrogenase A | 0.15% of 480,000 active | purified LDHA, NADH/diaphorase-resazurin fluorescence; stronger effect = lower value | P00338 | activity change, % (values are at about 110 or 230 µM); in the data active means activity change below about -30%;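 further: plate controls were DMSO wells for no effect and wells without enzyme for full effect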
#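 Enzyme activity of human lactate dehydrogenase 5 (2 nM; 0.06 mM NADH, 0.2 mM pyruvate, 5 min, RT) is measured via a resazurin/diaphorase fluorescence readout of residual NADH.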
# D2 PAM-1: D2 dopamine receptor (human) potentiation. 0.34% of 340,000 active. potentiation, % at 10 µM. HEK293 T-REx D2, calcium flux, EC20 dopamine potentiation. P14416. AID 485347;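 active means potentiation over 3 SD above the plate norm, cut at about 30% in these data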; further: 0% is about no effect
# Target sequence (P14416 whole entry, looked up): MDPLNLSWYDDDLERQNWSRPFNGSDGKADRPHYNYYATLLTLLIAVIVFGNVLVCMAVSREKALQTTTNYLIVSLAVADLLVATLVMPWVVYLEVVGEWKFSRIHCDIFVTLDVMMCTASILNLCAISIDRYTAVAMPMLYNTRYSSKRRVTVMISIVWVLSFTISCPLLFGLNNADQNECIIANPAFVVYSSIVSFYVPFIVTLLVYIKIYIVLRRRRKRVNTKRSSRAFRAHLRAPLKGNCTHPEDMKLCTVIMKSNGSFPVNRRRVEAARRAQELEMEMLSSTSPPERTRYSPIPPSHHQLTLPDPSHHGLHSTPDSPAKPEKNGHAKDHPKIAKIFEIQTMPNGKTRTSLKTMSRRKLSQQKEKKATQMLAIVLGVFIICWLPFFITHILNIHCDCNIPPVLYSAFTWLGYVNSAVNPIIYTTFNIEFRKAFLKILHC
#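 Potentiation of an EC20 dopamine calcium response is measured in a force-coupled, tetracycline-inducible Hek293 Trex D2 line. Compound-only kinetic reads over 180 s flag agonists before dopamine addition.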
# D2 ag-1: agonists of human D2 dopamine receptor (beta-arrestin) | AID 624465 | DiscoveRx PathHunter D2 beta-arrestin, luminescence, 90 min; 100% = 57 uM dopamine signal | activation, % (test concentration not listed) | 0.084% of 360,000 active; in the data active means activation above about 40%
#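 Agonist mode: compounds alone added to overnight-plated D2 PathHunter cells for 90 min at 37 C, with 57 uM final dopamine (EC100) defining full response. Beta-arrestin recruitment detected by chemiluminescent reagent, read after 1 h at ambient temperature.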
# D2 antagonist: antagonists of human D2 dopamine receptor | P14416 | HEK293 TREx D2 cells, calcium flux, dopamine EC80 | inhibition, % at 10 µM | 2% of 340,000 active | AID 485344; in the data active means inhibition above about 30%; inactive means below that, where a call was filed; further: 0% is about no effect
#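 Cells plated overnight at 30 C with tetracycline; no-wash calcium dye, 30–90 min RT; 10 s baseline; compound pinned; 180 s read; EC80 dopamine added; another 180 s read.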
# D2 ag-2: D2 dopamine receptor (human) agonism. P14416. HEK293 T-REx D2 cells, calcium flux agonist mode. activation, % at 2 µM. 0.53% of 340,000 active;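 active means activation over 3 SD above normal in the single-dose calcium agonist read, cut at about 30% in these data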; further: 0% is about no effect
#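 Tetracycline-induced HEK293 Trex cells with D2 receptor force-coupled to calcium signaling, plated overnight at 30 C and loaded with no-wash calcium dye. Calcium flux read kinetically for 180 s after compound addition; responses flag agonists.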
# D2 PAM-2: potentiates the human D2 dopamine receptor allosterically. potentiation, % (concentration not given with the values). DiscoveRx D2 beta-arrestin cells, luminescence, 90 min; 100% = 57 uM dopamine signal. P14416. 0.23% of 360,000 active. AID 624464; in the data active means potentiation above about 50%
#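 D2 cells co-treated with compound plus 50 nM dopamine (EC20) for 90 min at 37 deg C to detect potentiation. Beta-arrestin recruitment was read as enzyme-fragment luminescence after 1 h at ambient temperature. Full response was set by 57 uM dopamine.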
# * hit, by the source's call; ? = inconclusive; . = no result given. Most compounds without a hit are left out; they make up all but 2.1% or so of the library.
SMILES,LDHA inh,D2 PAM-1,D2 ag-1,D2 antagonist,D2 ag-2,D2 PAM-2
Cc1nonc1OCCN1CCN(c2ccccc2[N+](=O)[O-])CC1,-6,-40,2,53*,16,-16
Cn1nccc1NC(=O)Nc1ccc(Cl)cc1,-1,-10,-1,43*,0,-1
COc1ccc(CN([C@H](CO)CC(C)C)S(=O)(=O)N(Cc2ccccc2)[C@H](CO)CC(C)C)cc1,0,.,1,.,.,-7
COC(=O)c1nc(Nc2cc(F)cc(F)c2)nc(NC2CCCC2)n1,0,.,.,.,.,.
Cc1cc(NS(=O)(=O)c2ccc(NC(=O)c3ccc(Cl)cc3[N+](=O)[O-])cc2)no1,-2,-1,-5,41*,1,?
CCOC(=O)N1CC=C2C(C#N)=C(N)C(C#N)(C#N)[C@H](c3cccs3)C2C1 (stereo partly drawn),-1,72*,-4,-18,0,-5
COC(=O)c1ccccc1NC(=O)CN1CCc2ccccc2C1,-2,0,5,-2,1,-10
COc1cccc(CNC(=O)CCC2CCCN(C/C=C/c3ccccc3OC)C2)c1 (stereo not drawn),-9,-17,-2,32*,1,-32
Cc1ccc(S(=O)(=O)N2CCCCC2)cc1NC(=O)COC(=O)c1c(F)cccc1F,-6,31*,-5,6,-1,12
Cc1onc(-c2ccccc2)c1C(=O)OCCOc1ccccc1F,5,3,0,38*,2,-4
CC(C)OC(=O)C1C(=O)CC(C)(O)C(C(=O)OC(C)C)C1c1ccc(F)cc1 (stereo not drawn),-10,.,-1,.,.,-7
CC(=O)c1c(C)[nH]c(C(=O)C(C)OC(=O)c2ccc(F)cc2F)c1C (stereo not drawn),4,.,.,.,.,.
COc1ccc(C2=Nn3c(nnc3-c3ccccc3OC)SC2)cc1,-3,.,.,.,.,.
Cc1ccc(C2CC(=O)N3CN(Cc4ccccc4)CSC3=C2C#N)cc1 (stereo not drawn),70,.,.,.,.,.
COc1ccc(Cl)cc1NC(=O)c1ccccc1C,-5,0,-3,32*,-1,-26
CCCCNc1ccc2c3c(cccc13)C(=O)N(CCCC)C2=O,1,-28,6,81*,185*,-4
N#CCCN1CCN(c2cc(C(=O)O)c3cc(NC(=O)c4ccccc4)ccc3n2)CC1,30,.,.,.,.,.
NS(=O)(=O)c1ccc(NC(=O)Cn2ncc3c2-c2ccccc2OC3)cc1,-34*,0,-4,29,1,0
O=C(c1cccc([N+](=O)[O-])c1)N1CCN(C/C=C/c2ccccc2)CC1,-13,-14,-1,29,0,-18
COc1ccccc1N1CCN(C2CCN(C(=O)COc3cccc(C)c3)CC2)CC1,-22,-13,0,69*,0,-40
CCN(c1ccc(-c2csc(-c3cccs3)n2)cc1)S(C)(=O)=O,8,.,.,.,.,.
Fc1cccc(Cl)c1C1NC(=S)NC2=C1CCc1ccccc12 (stereo not drawn),1,.,.,.,.,.
Cc1ccc(C2=CC(=O)CC(C)(C)C2)cc1,0,10,-3,-14,-1,-12
CCOc1ccccc1C(=O)N(CCC(=O)OC)c1ccccn1,0,-10,0,5,0,-16
Cc1cc(=O)oc2cc(NC(=O)Cc3c(Cl)cccc3Cl)ccc12,3,.,.,.,.,.
SMILES,LDHA inh,D2 PAM-1,D2 ag-1,D2 antagonist,D2 ag-2,D2 PAM-2
Cc1cnc(NC(=O)[C@H](C)N2C(=O)C3CCCCC3C2=O)s1 (stereo partly drawn),3,3,4,-14,0,-11
CSCCC(NC(=O)c1ccc(Cl)cc1)C(=O)OCC(=O)N1CCCC1=O (stereo not drawn),-5,-11,-1,1,1,2
Cc1c(Cl)cccc1NC(=S)N1CCN(Cc2ccccc2)CC1,0,7,-2,0,0,-21
c1ccc(CCN2CCC(NC3CCCC3)CC2)cc1,-2,.,.,.,.,.
Cc1ccc(S(=O)(=O)N(C)C)cc1NC(=S)NCCc1ccccn1,2,-26,1,34*,0,-19
NC(=O)CCC(NC(=O)c1ccc(Cl)cc1)C(=O)NCCc1ccc2c(c1)OCCO2 (stereo not drawn),-4,8,-6,42*,0,-11

# Assay outcomes: PubChem, National Center for Advancing Translational Sciences (NCATS)
